“And” between values parts separate entries of the source, which are not always exact repeats. Equal values may be shown once. A number with no mark means an inactive call. The source made the active and inactive calls. Rule as the data show it, unless noted: active = inhibition above about 33%; inactive = the rest.
How the values were obtained:
[1] = StAR promoter reporter inhibitors, counter-screen for LRH-1 inverse agonist project, cell-based, luminescence, high throughput (AID 651611; in the data active = inhibition above about 28%); settings: StAR promoter luciferase reporter counterscreen, at 3.6 µM, active compounds read high
[2] = molecular target: Nuclear receptor subfamily 5 group A member 2 (Homo sapiens) (UniProt O00482); assay: LRH-1 (NR5A2) inverse agonists, retest, confirmation, cell-based, luminescence (AID 651613; in the data active = inhibition above about 42%;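 also: HEK293T cells co-transfected with LRH-1 and StAR promoter luciferase reporter; 0% = vehicle wells and 100% = parental cells lacking receptor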); settings: cell-based LRH-1 luciferase reporter, inverse agonism; at 3.6 µM; active compounds read high
Chain of Nuclear receptor subfamily 5 group A member 2 (Homo sapiens) (O00482 whole entry, looked up): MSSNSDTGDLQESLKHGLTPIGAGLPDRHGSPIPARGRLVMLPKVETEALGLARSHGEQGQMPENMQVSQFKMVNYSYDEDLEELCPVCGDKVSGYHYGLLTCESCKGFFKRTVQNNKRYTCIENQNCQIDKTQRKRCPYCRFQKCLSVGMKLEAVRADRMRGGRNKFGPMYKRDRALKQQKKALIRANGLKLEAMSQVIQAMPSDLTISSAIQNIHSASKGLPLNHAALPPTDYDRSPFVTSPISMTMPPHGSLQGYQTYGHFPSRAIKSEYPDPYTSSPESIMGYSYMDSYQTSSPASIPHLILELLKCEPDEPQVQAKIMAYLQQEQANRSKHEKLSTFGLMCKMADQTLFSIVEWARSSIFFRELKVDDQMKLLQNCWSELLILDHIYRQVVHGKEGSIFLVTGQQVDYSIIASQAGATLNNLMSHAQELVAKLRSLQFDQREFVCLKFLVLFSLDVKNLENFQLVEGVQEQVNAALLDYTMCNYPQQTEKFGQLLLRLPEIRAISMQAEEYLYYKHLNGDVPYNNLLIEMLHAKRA

[3] = molecular target: Steroidogenic factor 1 (Homo sapiens) (UniProt Q13285); assay: SF1 (NR5A1) inverse agonists, counter-screen for LRH-1 inverse agonist project, cell-based, luminescence, high throughput (AID 651614; in the data active = inhibition above about 44%;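 also: cells cotransfected with StAR promoter reporter and SF1 expression vector; 0% = vehicle on cells with receptor and 100% = vehicle on cells lacking receptor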); settings: cell-based SF1 luciferase reporter, at 3.6 µM, active compounds read high
Chain of Steroidogenic factor 1 (Homo sapiens) (Q13285 whole entry, looked up, the tested form may be a part): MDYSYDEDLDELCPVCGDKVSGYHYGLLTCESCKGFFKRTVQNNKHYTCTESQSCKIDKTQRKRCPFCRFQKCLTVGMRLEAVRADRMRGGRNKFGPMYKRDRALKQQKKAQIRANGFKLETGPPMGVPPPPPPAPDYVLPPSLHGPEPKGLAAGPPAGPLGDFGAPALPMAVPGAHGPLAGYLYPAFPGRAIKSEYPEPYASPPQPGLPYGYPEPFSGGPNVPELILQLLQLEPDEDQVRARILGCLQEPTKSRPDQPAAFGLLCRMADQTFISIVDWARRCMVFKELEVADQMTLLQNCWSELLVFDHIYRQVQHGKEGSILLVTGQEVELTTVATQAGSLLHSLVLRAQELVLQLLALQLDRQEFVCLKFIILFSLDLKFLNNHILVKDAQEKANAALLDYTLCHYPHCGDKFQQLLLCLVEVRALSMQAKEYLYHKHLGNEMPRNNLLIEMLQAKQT

[4] = VP16 transactivation reporter inhibitors, counter-screen for LRH-1 inverse agonist project, cell-based, luminescence, high throughput (AID 651615); settings: Gal4-VP16 luciferase reporter cells, at 3.6 µM, active compounds read high

SMILES | inhibition [1] | inhibition [2] | inhibition [3] | inhibition [4]
Cc1ccc[n+](CC(=O)Nc2ccc(Cl)c([N+](=O)[O-])c2)c1 | 9.69% | 47% (active) | 39.2% | 13.9%
CN1CCN(/N=C/c2nc(-c3cccc([N+](=O)[O-])c3)n3ccccc23)CC1 | -4.33% | 38.9% | 42.2% | 3.29%
O=C(COC(=O)C1CCCCC1)NCCc1ccccc1 | 3.93% | 50.9% (active) | 41.5% | -5.95%
Cc1ccc(N2C(=O)C(Cl)=C(N3CCN(C)CC3)C2=O)c(C)c1 | 13.1% | 50.3% (active) | 39% | -9.83%
CC1(C(=O)NCc2ccco2)Cc2c(-c3cccc(C(N)=O)c3)ccnc2O1 (stereo not given) | 49.6% (active) | 57.9% (active) | 59.3% (active) | -9.28%
COC(=O)c1c(NC(=O)c2ccco2)sc2c1CCN(C(C)=O)C2 | 20% | 54.4% (active) | 44.7% (active) | -41%
O=C(Nc1ccccc1C(=O)NC1CC1)c1ccc([N+](=O)[O-])o1 | 22.3% | 62.9% (active) | 65.1% (active) | -5.35%
O=c1c2ccccc2c(C=Nc2ccccc2O)c(O)n1-c1nccs1 | 5.33% | 46.1% (active) | 35.1% | -7.97%
O=[N+]([O-])c1cccc(-c2ccc(/C=N/NC(=S)NCc3ccco3)o2)c1 | 10.6% | 48.5% (active) | 51.2% (active) | -3.67%
Cc1ccc(NC(=O)CSc2nc3[nH]c(=O)cc(O)c3s2)c(Br)c1 | 5.79% | 56.3% (active) | 46.5% (active) | -1.62%
O=C(COc1ccc(Nc2ccccc2)cc1)Nc1ccncc1 | 19.2% | 52.8% (active) | 51.6% (active) | 41.4% (active)
CCN(CC)C1=CC(=O)OC12CCCCC2 | 2.42% | 51.2% (active) | 48.7% (active) | -9.57%
Cn1c(=O)c2c(nc(CN3CCOCC3)n2CC(=O)c2ccccc2)n(C)c1=O | -4.41% | -0.49% | 1.97% | 5.48%
CCOc1ccc(NC(=O)Cn2nc(-c3ccccc3Cl)n(CC)c2=S)cc1 | 1.73% | 60.4% (active) | 54.6% (active) | 2.74%
CCCn1c2c(c(=N)c3c1CCC3)CCCC2 | 4.81% | 61.8% (active) | 55% (active) | 44.9% (active)
CCOc1ccccc1C(=O)Nc1cc2c(cc1N1CCCC1)n(CC)c(=O)n2CC | 52.6% (active) | 48.8% (active) | 53.5% (active) | 49.6% (active)
C[n+]1c2cc(N)ccc2cc2ccc(N)cc21 | 34.8% (active) and 28.5% (active) | 109% (active) and 105% (active) | 79.5% (active) and 66.7% (active) | 95.3% (active) and 92.1% (active)
CC(NC(=O)CCl)c1ccc(Cl)c(Cl)c1 (stereo not given) | 32.8% (active) | 69.4% (active) | 67.3% (active) | -15.3%
CN(C)c1ccc(NC(=O)CN2CCC(NC(=O)C3CCCCC3)CC2)cc1 | 12.2% | 62.6% (active) | 54.1% (active) | -3.68%
COc1cc(F)c(C2=CC(=O)CC(C)(C)C2)cc1F | -6.98% | 43.9% (active) | 34.5% | -13.9%
CC(=O)c1ccc(NC(=O)COc2ccccc2C(=O)Nc2ccccc2)cc1 | 5.25% | 54.9% (active) | 45.9% (active) | -21.9%
COc1ccc(NC(=O)CSc2n[nH]c(-c3ccccn3)n2)cc1 | 2.28% | 32.4% | 20.2% | 2.72%
Cn1c(CN2CCN(c3ccc(Cl)cc3)CC2)nc2ccccc21 | 5.45% | 32.9% | 52.9% (active) | -6.14%
CCCCCCCn1ccc(=N)cc1 | 44.1% (active) | 86.7% (active) | 77.7% (active) | 67.9% (active)
CCN(CC)c1nc(-c2ccccn2)nc(-c2ccccc2)c1C#N | 11.5% | 53.4% (active) | 55.7% (active) | 13.6%
O=C(CSc1ncn[nH]1)Nc1ccc(Cl)c(Cl)c1 | 18.4% | 45.2% (active) | 39% | 20.6%
Cc1cc(OCC(=O)NC2CC2)c2c(C)cc(=O)oc2c1 | 18.9% | 65.5% (active) | 58.2% (active) | -8.04%
CC(=O)N1CCN(c2cc(N3CCCC3)c(F)cc2[N+](=O)[O-])CC1 | 2.68% | 57.4% (active) | 48.7% (active) | -0.47%

SMILES | inhibition [1] | inhibition [2] | inhibition [3] | inhibition [4]
COc1ccc(Cc2c(-c3cccc(Cl)c3)nc3cc(C)c(Br)c(C)n23)c(C)c1 | 3.35% | 41.3% (active) | 36.9% | -4.66%
CCC(C)NC(=O)c1ccc2c(c1)N(Cc1ccccc1)C(=O)CS2 (stereo not given) | 7.12% | 49.2% (active) | 51.5% (active) | 3.22%
Cc1ccccc1Nc1nc(-c2cccnc2)nc2ccccc12 | 2.04% | 41.5% (active) | 33.2% | -10.5%
CCc1cc(=O)oc2cc3occ(-c4ccc(OC)c(F)c4)c3cc12 | 26.4% | 75% (active) | 60.6% (active) | 23.1%
O=C1c2ccccc2-n2c1nc1ccccc1c2=O | 41.1% (active) | 66.7% (active) | 57.8% (active) | 51% (active)
Cc1cc2oc(C(=O)NCc3ccncc3)c(C)c2cc1C | -3.56% | 36.2% | 39.6% | 3.82%
Cc1cc(SC#N)cc(C)c1NC(=O)CCl | 27.4% | 52.8% (active) | 50.9% (active) | -31.6%
CC(O)(c1cccnc1)c1nc(-c2cccc(C#N)c2)cs1 (stereo not given) | 5.87% | 53.4% (active) | 54% (active) | 7.33%
O=C1C=C(N2CCCCCC2)C2(CCCCC2)O1 | 4.6% | 58.5% (active) | 55% (active) | -9.31%
COc1ccc(CCC(=O)Nc2c(-c3ccc(N(C)C)cc3)[nH][nH]c2=O)cc1 | 4.07% | 27.3% | 37.5% | -2.18%
COc1ccc(C(=O)N/N=C(\c2ccccc2)c2ccccn2)cc1 | 76.4% (active) | 80.3% (active) | 84.9% (active) | 60.4% (active)
Cc1c(C#N)c(O)n(CCO)c(=O)c1N=Nc1ccc2c(c1)COC2=O | 17.9% | 39.5% | 52.1% (active) | -1%
O=C(COC(=O)c1ccccn1)Nc1cccnc1Cl | 3.58% | 40.5% | 39.4% | -6.21%
COc1ccc(Br)cc1/C=C/C(=O)c1ccc(NC(C)=O)cc1 | 81.4% (active) | 95% (active) | 94.5% (active) | 85.4% (active)
CCOc1ccc(NC(=O)CSc2nc3[nH]ncc3c(=O)[nH]2)cc1 | 8.84% | 56.8% (active) | 43.5% (active) | -6.78%
COc1ccc(Oc2ccccc2/C=N/O)cc1 | 2.42% | 57% (active) | 58.1% (active) | 42.5% (active)
Cc1csc(NC(=O)CSc2nc3[nH]c(=O)cc(O)c3s2)n1 | 15.2% | 60.5% (active) | 68.1% (active) | -21.4%
CCOc1ccc(OCCN2C(=O)NC(Cc3c[nH]c4ccccc34)C2=O)cc1 (stereo not given) | 13.2% | 54.9% (active) | 58.2% (active) | 4.66%
Cn1c(SCC(=O)Nc2ccc3nc(SCC(=O)NC4CC4)sc3c2)nnc1-c1ccccc1 | 12.3% | 59.7% (active) | 61.5% (active) | 2.96%
CCc1c(O)nc(SCC(=O)Nc2ccc(OC)cc2)n(C2CCCCC2)c1=O | 13.3% | 55.5% (active) | 51.4% (active) | 5.01%
CC(=O)Nc1ccc(NC(=O)COC(=O)c2cc(S(=O)(=O)N3CCCC3)ccc2O)cc1 | 21% | 58.9% (active) | 61.4% (active) | -14.8%
CCCCNc1cc(C)nc(NCc2ccccc2)n1 | 35.5% (active) | 57.6% (active) | 68.8% (active) | 50.8% (active)
O=C(Nc1cccc2ccccc12)c1ccc([N+](=O)[O-])o1 | 27.4% | 68.5% (active) | 70.8% (active) | -3.59%
O=C(CSC1=NCCS1)N1CCN(c2ccc(Cl)cc2)CC1 | 8.14% | 56.3% (active) | 53.3% (active) | 18.2%
CN(CCC#N)Cc1cc(=O)oc2ccc3ccccc3c12 | 13.8% | 55.2% (active) | 46.2% (active) | 5.57%
O=[N+]([O-])c1ccc(N2CCCC2)cc1N1CCCC1 | 9.77% | 56.8% (active) | 60.4% (active) | 8.32%
O=C(NCc1ccc2c(c1)OCO2)c1nn(-c2ccccc2)c(=O)c2ccccc12 | 4.72% | 52.2% (active) | 53.3% (active) | -2.13%
